High-throughput results as filed in PubChem BioAssay.
TRPM1 prom inh – inhibitors of MITF-dependent TRPM1 promoter reporter, primary screen, cell-based, SK-MEL-5, single point, luciferase. SK-MEL-5 TRPM1 promoter luciferase, 24 h. inhibition, % at 12.5 µM. 330,000 tested, 0.83% active. AID 488899, 2010;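 active = mean inhibition across replicates of 60% or more, whatever share of single replicates reaches that level; inconclusive = some that reach 60%, reason not given; inactive = mean inhibition across replicates below 60%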
ABHD5-PLIN5 inh – ABHD5-PLIN5 interaction inhibitors, primary screen, cell lysate, split luciferase complementation, luminescence | Perilipin-5 (Homo sapiens) + 1-acylglycerol-3-phosphate O-acyltransferase ABHD5 (Homo … | Split G. princeps luciferase complementation, 4 h | inhibition, % at 4 µM | 360,000 tested, 0.78% active;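 active = inhibition above the mean inhibition across every tested compound plus 3 SD, cut at about 22% in these data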;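 also: 0% = DMSO only wells and the 100% control is not disclosed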
Target sequence (Q00G26 whole entry, looked up): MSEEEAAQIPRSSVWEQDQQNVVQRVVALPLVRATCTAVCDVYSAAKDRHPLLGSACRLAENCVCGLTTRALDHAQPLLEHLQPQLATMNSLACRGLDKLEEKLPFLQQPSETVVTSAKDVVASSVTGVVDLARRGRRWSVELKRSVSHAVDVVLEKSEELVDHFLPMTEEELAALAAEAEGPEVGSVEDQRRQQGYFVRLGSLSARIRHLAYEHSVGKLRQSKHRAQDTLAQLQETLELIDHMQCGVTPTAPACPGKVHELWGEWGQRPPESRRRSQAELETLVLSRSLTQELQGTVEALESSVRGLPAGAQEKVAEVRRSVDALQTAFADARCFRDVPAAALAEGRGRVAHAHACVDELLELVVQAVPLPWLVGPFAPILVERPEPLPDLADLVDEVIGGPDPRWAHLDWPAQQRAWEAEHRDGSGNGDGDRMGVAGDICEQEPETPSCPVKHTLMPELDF
Target sequence (Q8WTS1 whole entry, looked up): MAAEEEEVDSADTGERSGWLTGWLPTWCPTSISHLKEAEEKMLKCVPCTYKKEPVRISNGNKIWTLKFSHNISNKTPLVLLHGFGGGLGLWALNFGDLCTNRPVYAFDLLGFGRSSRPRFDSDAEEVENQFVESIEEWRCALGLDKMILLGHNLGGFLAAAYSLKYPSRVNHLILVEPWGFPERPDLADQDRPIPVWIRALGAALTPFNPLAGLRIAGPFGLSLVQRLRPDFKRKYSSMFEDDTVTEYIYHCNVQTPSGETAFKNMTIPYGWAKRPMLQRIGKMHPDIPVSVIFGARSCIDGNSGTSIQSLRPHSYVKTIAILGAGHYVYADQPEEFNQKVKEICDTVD
Shn3 3UTR inh – reduction of Shn3 3'UTR firefly luciferase signal, primary screen, Schnurri-3 inhibitor project, cell-based, Clone20 osteoblasts, set 2. Clone20 osteoblast Shn3 3'UTR firefly luciferase, 24 h. inhibition, % at 12.5 µM. 360,000 tested, 0.52% active;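 active = mean inhibition of at least 75% with every replicate also reaching 75%; inconclusive = mean inhibition at least 75% but some replicate below; inactive = mean inhibition below 75%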;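 also: 0% = median of neutral control wells and 100% = pilot-screen positive control compound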
Peg3 promoter – Peg3 promoter-driven luciferase inhibitors, primary screen, cell-based, HeLa, luciferase luminescence; HeLa PEG-Prom luciferase reporter, overnight; AID 588405, 2011; inhibition, % at 20 µM; 360,000 tested, 1.7% active;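 active = inhibition of at least 50% at 20 µM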
EWS-Fli block – EWS/Fli-driven NR0B1 reporter inhibitors, primary screen, A673 cells, NR0B1 luciferase, luminescence, MLPCN library. inhibition, % at 12.6 µM. viability-normalised. 350,000 tested, 0.67% active;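 active = mean inhibition of at least 50% after viability correction, with every replicate also passing that limit; inconclusive = mean reaches 50% but only one of two replicates passes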;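 also: firefly luciferase signal divided by Alamar Blue viability fluorescence both relative to DMSO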
PAX8 reporter – inhibitors of PAX8-driven TPO luciferase reporter, primary screen, RMG-I cells, single concentration; AID 652154, 2013; SteadyGlo, 24 h; inhibition, % at 12.6 µM; 360,000 tested, 1.2% active;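 active = mean replicate inhibition at least 60% with every replicate also reaching 60%; inconclusive = only one of the two criteria is met; inactive = mean below 60% and not all replicates reaching 60%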;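 also: luciferase light reporting Pax8 driven TPO promoter activity; plate controls were median of neutral control wells for no effect and mitoxantrone controls for full effect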
An asterisk follows results filed as active; ? = inconclusive; · = no result given. Hits are enriched below; roughly 3% of the tested compounds scored in any of these assays.

SMILES | TRPM1 prom inh | ABHD5-PLIN5 inh | Shn3 3UTR inh | Peg3 promoter | EWS-Fli block | PAX8 reporter
S=C(NCCc1ccccc1)Nc1cccc2cnccc12 | 23 | 4 | 89* | -19 | 14 | 7
NC(Cc1ccc(Cl)cc1)c1csc(Nc2nccc(C(F)(F)F)n2)n1 (stereo not given) | · | 1 | -3 | 83* | 10 | -14
O=C(C[C@@H]1CC[C@@H](NS(=O)(=O)c2ccc(F)cc2)[C@H](CO)O1)NC1CCCCC1 | · | · | · | · | 1 | 2
Cc1ccc(-c2csc(NC(=O)CSc3nnc4c(n3)[nH]c3ccccc34)n2)cc1 | 20 | 1 | 34 | 56* | · | -18
O=C(CCl)N=c1sccn1Cc1ccccc1Cl | 24 | 6 | -12 | 24 | 63* | 100*
C[C@@H]1CN([C@H](C)CO)C(=O)c2cc(NS(=O)(=O)c3ccccc3)ccc2O[C@@H](C)CCCCO[C@@H]1CN(C)CC1CCCCC1 | · | · | · | · | 10 | 89*
COc1ccc(-n2nc3c(N4CCC(C(=O)NCc5ccccc5C)CC4)nnc(C)c3c2C)cc1 | 85* | 16 | 24 | 104* | · | ·
COc1ccc(NC(=O)Nc2ccc3c(c2)C(=O)N([C@@H](C)CO)C[C@@H](C)[C@H](CN(C)Cc2ccc(C(F)(F)F)cc2)OCCCC[C@@H](C)O3)cc1 | · | · | · | · | 0 | 64*
C[C@H]1CN([C@@H](C)CO)S(=O)(=O)c2ccc(Br)cc2O[C@@H]1CN(C)Cc1cccc(F)c1 | · | -10 | 14 | 56* | -8 | 9
C[C@@H]1CCCCO[C@H](CN(C)Cc2ccc(C(F)(F)F)cc2)[C@@H](C)CN([C@@H](C)CO)C(=O)c2cc(NS(=O)(=O)c3ccc(Cl)cc3)ccc2O1 | · | · | · | · | 17 | 113*
CCc1ccc2c(c1)CCCN2C(=O)c1ccccc1C(=O)O | 26 | -7 | 88* | 18 | · | ·
O=C(C[C@H]1C[C@@H]2c3cc(NS(=O)(=O)c4ccc(F)cc4)ccc3O[C@@H]2[C@H](CO)O1)N1CCOCC1 | · | · | · | · | 2 | 0
O=C(Cn1cnc2c(NCc3ccccc3)ncnc21)NCc1ccccc1 | 38 | -2 | 21 | 7 | 56* | 18
CC(=NNc1cc(C)c2cc(C)ccc2n1)c1ccccn1 | · | · | · | · | 30 | 69*
CC=Cc1ccc2n(c1=O)C[C@@H]1[C@@H](CO)[C@H](C(=O)NCC(F)(F)F)[C@H]2N1C(C)=O (mixture of isomers) | · | · | · | · | -5 | -30
COc1cccc(-c2nn(C)c3sc(C(=O)N4CCOCC4)cc23)c1 | · | 0 | 4 | 2 | 5 | -2
COC(=O)C1=C(C)N(Cc2ccco2)C(=O)/C1=C\c1ccc(N(C)C)cc1 | -9 | -3 | 36 | 0 | · | -12
C[C@H](CO)N1C[C@H](C)[C@@H](CN(C)Cc2ccc3c(c2)OCO3)Oc2ccc(NC(=O)Nc3ccc(C(F)(F)F)cc3)cc2CC1=O | · | · | · | · | 9 | 43
O=C(Nc1ccccc1F)c1ccc([N+](=O)[O-])s1 | 33 | 3 | -13 | -128 | 11 | 10
CCNC(=O)C1CCCN(C(=O)c2ccc(F)c(Cl)c2)CC1 (stereo not given) | · | -3 | 3 | -1 | -6 | 76*
CNC[C@H]1Oc2ccc(NC(=O)Nc3ccc(OC)cc3)cc2C(=O)N([C@@H](C)CO)C[C@@H]1C | · | · | · | · | -7 | -9
C[C@H]1CN([C@@H](C)CO)C(=O)Cc2cc(NC(=O)Nc3ccc(F)cc3)ccc2O[C@H]1CN(C)Cc1ccc(C(F)(F)F)cc1 | · | · | · | · | -16 | ·
C[C@@H]1C[C@H]2[C@@H]3CCC4=CC(=O)C=C[C@]4(C)[C@@]3(Cl)[C@@H](O)C[C@]2(C)[C@@]1(OC(=O)c1ccco1)C(=O)CCl | 2 | -7 | 57 | 68* | 17 | 14
C[C@@H]1CCCCO[C@H](CN(C)C)[C@@H](C)CN([C@@H](C)CO)C(=O)c2cc(NC(=O)c3ccccc3)ccc2O1 | · | · | · | · | -2 | -13
O=C(NC(=S)Nc1cccc(S(=O)(=O)NC2=NCCC2)c1)c1cc(-c2ccco2)nc2ccccc12 | 50 | 12 | -14 | -8 | 57* | 28
SMILES | TRPM1 prom inh | ABHD5-PLIN5 inh | Shn3 3UTR inh | Peg3 promoter | EWS-Fli block | PAX8 reporter
O=c1[nH]c2ccccc2c(O)c1O | 12 | 98* | 14 | -1 | 16 | ·
CN(C)C(=O)C[C@H]1CC[C@@H]2[C@@H](COc3ccc(NC(=O)c4cnccn4)cc3C(=O)N2C)O1 | · | · | · | · | 1 | 22
C[C@@H]1CN([C@@H](C)CO)C(=O)CCCn2cc(nn2)CO[C@@H]1CN(C)S(=O)(=O)c1ccc(F)cc1 | · | · | · | · | 2 | ·
CO[C@@H]1CN(C)C(=O)c2ccc(NC(=O)Cc3ccccc3)cc2OC[C@@H](C)NC[C@@H]1C | · | · | · | · | 0 | 2
COCCOC(=O)c1[nH]c2c(c1C)C(=O)CC(c1cc(OC)ccc1OC)C2 (stereo not given) | 12 | -12 | 18 | 8 | 4 | 27
COc1ccc(CCC(=O)Nc2cccc(S(=O)(=O)N3CCCCCC3)c2)cc1OC | 20 | 4 | 24 | 15 | 18 | 4
C[C@@H]1CCCCO[C@H](CN(C)CC2CCCCC2)[C@@H](C)CN([C@H](C)CO)C(=O)c2cc(NS(=O)(=O)c3ccc(F)cc3)ccc2O1 | · | · | · | · | -3 | 1
O=C(Cc1cccc(C(F)(F)F)c1)Nc1ccccc1 | 1 | -3 | -3 | -10 | -12 | -4
COc1cc(Cl)c(NS(=O)(=O)c2ccc(-c3ccc(=O)[nH]n3)o2)c(OC)c1 | -4 | 3 | 23 | 8 | -1 | -7
Cc1ccc(CNC(=O)C2CCN(S(=O)(=O)c3c(C)noc3/C=C/c3ccco3)CC2)cc1 | 7 | 20 | 27 | 20 | 27 | 83*
C[C@H](CO)N1C[C@H](C)[C@@H](CN(C)Cc2ccncc2)Oc2ccc(NS(=O)(=O)c3ccc(F)cc3)cc2C1=O | · | · | · | · | 9 | -10
O=C(N/N=C/c1ccc([N+](=O)[O-])o1)c1ccc2c(c1)OCO2 | 98* | -4 | 24 | 13 | · | 51
C[C@H]1CCCCO[C@@H](CN(C)S(=O)(=O)c2ccc(F)cc2)[C@@H](C)CN([C@@H](C)CO)C(=O)c2cc(NC(=O)NC3CCCCC3)ccc2O1 | · | · | · | · | 8 | 66*
Cc1cc(OCC(=O)Nc2ccc3oc(-c4ccncc4)nc3c2)ccc1Cl | 6 | 2 | 10 | 53* | · | ·
CCOC(=O)c1nnc(-c2ccccc2)nc1Sc1c(Cl)cccc1Cl | 14 | 7 | -9 | 64* | · | ·
C=CCNc1nc(NCCOC)c2sc(-c3ccccc3)cc2n1 | · | 0 | 44 | -21 | -5 | -13
N=c1c(S(=O)(=O)c2ccc(Cl)cc2)cc2c(=O)n3ccccc3nc2n1CC1CCCO1 (stereo not given) | -10 | -7 | 12 | -5 | · | ·
